Most compounds without a hit are left out; they make up all but 1.4% or so of the library.
BRCA1 expr act = qHTS Assay to Identify Small Molecule Activators of BRCA1 Expression | MCF7-BRCA1-FFLuc reporter, luminescence, 48 h; response scale: scaled: vehicle 0%, 10 µM genistein 100% | Potency, µM (doses to about 46.1 µM), for the others: at the top dose activation, actives largely listed as activators | 380,000 compounds, 1.1% hits | AID 624202, 2012; note: potency is the fitted concentration of half-maximal effect; nearly all actives have a fitted effect of over 80% in size
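48 h compound treatment of MCF7-BRCA1-FFLuc cells (phenol-red free MEM, 37 °C), then 15 min with luciferase substrate and luminescence imaging.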
IL-2 act = qHTS of IL-2 Activators. AID 652025, 2013. activation, % (series mostly up to about 46 µM). 360,000 compounds, 0.065% hits. IL-2 activation reporter assay, cell-based qHTS; stimulated with anti-CD3/CD4/CD28 beads; in transgenic mouse T cells; in the data active = activation above about 50%; inconclusive = mostly about 30% to 49%; note: 0% is about no effect
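Using fluorescent plate cytometry, EGFP and DsRed are detected in transgenic mouse T cells stimulated 18 h at 37 degrees C with antibody-coated beads after 60 min compound pretreatment.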
N370S GC mod = qHTS Assay for Inhibitors and Activators of N370S glucocerebrosidase as a Potential Chaperone Treatment of Gaucher Disease | Lysosomal acid glucosylceramidase (Homo sapiens), P04062 | N370S GC spleen homogenate, 4MU-glucoside fluorescence | Potency, µM (highest dose often 59.4 µM), for the others: at the highest dose activity change, negative = inhibition, hits mostly inhibitors | 330,000 compounds, 0.092% hits | AID 2101, 2009;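 note: potency is the fitted concentration of half-maximal effect; 0% = full enzyme activity and -100% = no enzyme basal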
Nrf2 activator = qHTS of Nrf2 Activators; 410,000 compounds, 0.31% hits; AID 624171, 2012; Potency, µM (series often up to 46.1 µM), for inactives: at the highest dose activation, usual class: activators; AREc32 ARE-luciferase reporter (MCF7-derived line), luminescence, 24 h; note: potency is the fitted concentration of half-maximal effect; % of control where 0% means no effect; nearly all actives have a fitted effect of over 65% in size
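ARE-driven firefly luciferase activity in AREc32 cells measured after a 24 hr compound exposure at 37 deg C, using Steady-Glo reagent and a 30 min room-temperature hold.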
Chronic BCR inh = qHTS Assay to Find Inhibitors of Chronic Active B-Cell Receptor Signaling. ABC-DLBCL IkBa-CBG/CBR reporter, luminescence ratio, 4 h. Potency, µM (series often up to 46.1 µM), for inactives: at the highest dose activity change, negative = inhibition, hits mostly inhibitors. 340,000 compounds, 0.05% hits. AID 493014, 2011; active = well fitted inhibition curve with a large enough effect in the signal ratio, with a control signal flat, not every such curve was filed as active; inconclusive = small, poorly fitted or top-dose-only effect, or effect the other way, or a change in a side signal; the % refers to the signal ratio;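 note: potency is the fitted concentration of half-maximal effect; plate controls were basal doxycycline-induced cells for no effect and cells given 10 µM MG132 for full effect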
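Doxycycline induced both beetle luciferases in TMD8 lymphoma cells; IKK-driven degradation limits the IkappaBalpha-fused green signal, while red luminescence normalises for cell number and nonspecific effects. Compounds tested up to 46 uM, 4 hrs.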
a7 integrin act = qHTS for Activators of Integrin-Mediated Alleviation for Muscular Dystrophy; AID 624291, 2012; Potency, µM (top dose mostly 38.3 µM), for the others: at the highest dose activation, hits mostly activators; alpha7betagal myoblasts, beta-gal FDG fluorescence, 48 h; 350,000 compounds, 0.064% hits;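 note: potency is the fitted concentration of half-maximal effect; 100% = response of the positive control SU9516; nearly all actives have a fitted effect of over 60% in size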
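Alpha7betagal+/- myoblasts (passage 13) were plated 16-24 hr, then exposed to compounds (1:260 dilution of DMSO stock) for 48 hours at 37C. After MPER lysis, β-galactosidase reporter activity was read as FDG fluorescence (ex 480/em 540) after 30 minutes.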
Active calls of the source: *; [ ] = remark or other dose. Unless noted, calls come from the whole dose curve; as a rule, active = well fitted curve in the direction sought with a large enough effect; inconclusive = small, poorly fitted or top-dose-only effect, or another doubt; inactive = no such curve, though single readings can be large; an effect the other way counts as inactive or inconclusive.

Cc1cc(=O)[nH]c(SCC(=O)Nc2c(C)n(C)n(-c3ccccc3)c2=O)n1 was read as BRCA1 expr act -3%, IL-2 act 0, Nrf2 activator 0%, Chronic BCR inh -1% and a7 integrin act 0%.
Screening CCCc1nnc(NC(=O)c2cc3ccccc3o2)s1 returned BRCA1 expr act 5µM*, IL-2 act -3, N370S GC mod 0%, Nrf2 activator 2%, Chronic BCR inh inconclusive and a7 integrin act 32%.
For O=C(Nc1ccc(F)cc1F)Nc1ccc(F)cc1F the results were BRCA1 expr act 10µM*, IL-2 act -4, N370S GC mod -24%, Nrf2 activator 1%, Chronic BCR inh inconclusive and a7 integrin act -21%.
For COc1ccccc1N1CCN(C(=O)c2oc3ccccc3c2N)CC1 the results were Nrf2 activator 0%.
`Nc1[nH]ncc1N=Nc1ccc(Cl)cc1` gave BRCA1 expr act 11µM*, IL-2 act -1, N370S GC mod -5%, Nrf2 activator 3%, Chronic BCR inh -21% and a7 integrin act 1%.
`O=C(NNc1ccccc1F)c1sccc1Cl` gave BRCA1 expr act 31%.
For O=C(NCCC1=CCCCC1)c1cnc2n(c1=O)CCS2 the results were BRCA1 expr act 8.9µM*, IL-2 act 1, N370S GC mod 2%, Nrf2 activator 0%, Chronic BCR inh inconclusive and a7 integrin act -4%.
Cn1c(NNC(=O)CCC2CCCCC2)cc(=O)n(C)c1=O was read as BRCA1 expr act -27%, IL-2 act -1, N370S GC mod -5%, Nrf2 activator 2%, Chronic BCR inh inconclusive and a7 integrin act 21%.
Screening COc1ccc(OC2C=CC(c3ccccc3)OC2CO)c(C(C)=O)c1 (centres undefined) returned N370S GC mod 0%[12.8 µM].
`Cc1ccc(CNc2nc(-c3cccs3)nc3ccccc23)cc1` gave BRCA1 expr act -4%, IL-2 act -2, N370S GC mod 14µM*, Nrf2 activator 3%, Chronic BCR inh 3% and a7 integrin act -38%.
For COc1cccc(NC(=O)Nc2ccc3c(c2)CCC3)c1 the results were BRCA1 expr act inconclusive, IL-2 act 2, N370S GC mod 3%, Nrf2 activator 0%, Chronic BCR inh inconclusive and a7 integrin act inconclusive.
O=C(O)c1ccc(/C=N\Nc2ccccn2)cc1 was read as BRCA1 expr act 2.5µM*, IL-2 act 0, Nrf2 activator 6% and a7 integrin act 19%.
`COC(=O)c1c(C)[nH]c(C(=O)OCC(=O)c2ccc(C)s2)c1C` gave BRCA1 expr act 109%, IL-2 act 0, Nrf2 activator 6%, Chronic BCR inh inconclusive and a7 integrin act 0%.
`COc1ccc2c(COC(=O)c3cccc(S(=O)(=O)NCC(C)C)c3)cc(=O)oc2c1` gave BRCA1 expr act 2%, IL-2 act -4, N370S GC mod 6%, Nrf2 activator 3%, Chronic BCR inh -6% and a7 integrin act -30%.
Screening O=C(Cc1cccs1)Nc1ccc(N2CCOCC2)cc1 returned BRCA1 expr act 7.9µM*, IL-2 act 0, N370S GC mod 0%, Nrf2 activator 2%, Chronic BCR inh -5% and a7 integrin act 11%.
Screening O=C(c1ccco1)N1CCN(C(=S)Nc2ccccc2C(F)(F)F)CC1 returned BRCA1 expr act -50%, IL-2 act -3, N370S GC mod -4%, Nrf2 activator 0%, Chronic BCR inh -2% and a7 integrin act -31%.
